Assay results taken from ChEMBL document CHEMBL1961873, “Compounds: GSK PKIS; Assays: Nanosyn kinase panel” (2012).

Target: Platelet-derived growth factor receptor alpha (Homo sapiens) (UniProt P16234)
Settings: at 1 µM
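Further: values are mean percent inhibition of PDGFRA.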

Sequence of Platelet-derived growth factor receptor alpha (Homo sapiens) (P16234 whole entry): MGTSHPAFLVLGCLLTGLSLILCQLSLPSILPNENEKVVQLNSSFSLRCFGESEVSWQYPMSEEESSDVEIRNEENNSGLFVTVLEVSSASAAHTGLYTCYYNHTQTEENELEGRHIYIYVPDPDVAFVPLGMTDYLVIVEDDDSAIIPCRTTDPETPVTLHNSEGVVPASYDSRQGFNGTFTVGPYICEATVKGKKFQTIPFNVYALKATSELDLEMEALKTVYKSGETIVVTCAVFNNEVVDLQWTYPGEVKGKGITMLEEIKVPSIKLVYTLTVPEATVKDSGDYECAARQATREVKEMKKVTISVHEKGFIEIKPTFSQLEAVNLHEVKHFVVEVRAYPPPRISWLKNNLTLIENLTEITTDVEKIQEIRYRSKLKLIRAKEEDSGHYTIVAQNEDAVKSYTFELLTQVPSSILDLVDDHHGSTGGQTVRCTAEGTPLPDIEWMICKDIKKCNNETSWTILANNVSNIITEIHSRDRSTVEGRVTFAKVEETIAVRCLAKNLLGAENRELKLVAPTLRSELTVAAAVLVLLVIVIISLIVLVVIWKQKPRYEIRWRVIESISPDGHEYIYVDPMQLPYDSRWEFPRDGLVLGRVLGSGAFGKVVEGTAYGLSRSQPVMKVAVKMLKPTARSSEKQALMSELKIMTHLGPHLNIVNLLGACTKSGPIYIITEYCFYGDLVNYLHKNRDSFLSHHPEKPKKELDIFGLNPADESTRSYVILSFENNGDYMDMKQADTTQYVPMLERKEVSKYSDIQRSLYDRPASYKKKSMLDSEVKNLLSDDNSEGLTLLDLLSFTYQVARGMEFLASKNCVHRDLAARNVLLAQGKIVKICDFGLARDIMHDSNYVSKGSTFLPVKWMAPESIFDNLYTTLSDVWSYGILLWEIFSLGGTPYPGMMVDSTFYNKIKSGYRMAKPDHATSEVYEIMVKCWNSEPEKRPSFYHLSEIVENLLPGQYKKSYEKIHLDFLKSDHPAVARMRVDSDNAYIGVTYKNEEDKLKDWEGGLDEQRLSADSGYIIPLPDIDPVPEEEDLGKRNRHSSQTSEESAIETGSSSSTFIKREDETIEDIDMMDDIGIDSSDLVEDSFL

| SMILES | inhibition |
| --- | --- |
| COc1cccc(-n2nc(C)c3c(N/N=C(\C)c4ccncc4)ncnc32)c1 | 7.93% |
| N#Cc1c(NC(=O)c2ccccc2F)sc2c1CCCC2 | 5.27% |
| COc1cc2ncnc(Nc3ccc4c(cnn4Cc4ccccc4)c3)c2cc1OC | 36.9% |
| Cc1cc(O)cc(C)c1/C=C/c1cncc(C(=O)N(C)C)c1 | 13.3% |
| NS(=O)(=O)c1ccc(NC=C2C(=O)Nc3ccc4ncsc4c32)cc1 | 91.4% |
| NS(=O)(=O)c1ccc(-c2cc3ccncc3cc2OCc2ccccc2)cc1 | 13.2% |
| Cc1ccc2c(-c3ccnc(Nc4ccc5c(c4)OCCO5)n3)c(-c3ccc(C(F)(F)F)cc3)nn2n1 | 9.11% |
| Cc1cc(-c2ccccn2)cc(C)c1/C=C/c1cncc(-c2nn[nH]n2)c1 | 15.4% |
| COc1cc(/C=N/Nc2ncnc3c2cnn3C(C)C)ccc1O | 64.7% |
| COC(=O)c1cncc(/C=C/c2c(C)cc(O)cc2C)c1 | 42.8% |
| COc1ccc2ncnc(Nc3ccc(OCc4ccccc4)cc3)c2c1 | 12.2% |
| Cc1ccc(O)cc1Nc1ccnc2ccc(S(C)(=O)=O)cc12 | 85% |
| CC(C)c1ccc(Nc2nccc(-c3cnn4ncccc34)n2)cc1 | 43.5% |
| COc1cc2ncn(-c3cc(OCc4ccccc4S(C)(=O)=O)c(C#N)s3)c2cc1OC | 81.6% |
| Nc1nccc(C#Cc2cncnc2Nc2ccc(OCc3cccc(F)c3)c(Cl)c2)n1 | 15.5% |
| [O-][S+]1CCN(Cc2ccc(-c3ccc4ncnc(Nc5ccc(OCc6ccccc6)c(Cl)c5)c4c3)o2)CC1 | 11.8% |
| CCS(=O)(=O)c1ccc(OC)c(Nc2nccc(N(C)c3ccc4c(C)n[nH]c4c3)n2)c1 | 67.5% |
